# About 83,000 compounds went through this panel and 20% of them were active in at least one assay; those are over-represented in the sample as a whole.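 Plates (96-well) were seeded with cells, treated with compound at one concentration, and incubated for 48 hours before percent growth was determined.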 Active and inactive are the calls of the source. How the source made its calls: active means growth percent below 10; inactive means the rest.
# Test system: COLO 205 colon
# Experiment: NCI-60 one-dose screen, 48 h (100 = growth as untreated, 0 = no growth, -100 = all killed)
# Details: 10 µM unless noted
row,Structure (SMILES),growth
1,O=C1NC(=O)C(=Cc2cn(Cc3cn(Cc4ccc(Cl)cc4Cl)nn3)c3ccccc23)C(=O)N1,122% (inactive)
2,CN1CCN(Cc2ccc(C(=O)Nc3cncc(C#Cc4cnc(N)c5ccccc45)c3)cc2C(F)(F)F)CC1,-50.9% (active)
3,COc1ccc(C2C3=C(COC3=O)N(CCO)c3cc4c(cc32)OCCO4)cc1 (centres undefined),84.2% (inactive)
4,O=C(Nc1ccc(I)cc1F)c1cc(Cl)ccc1O,42.8% (inactive)
5,NCCOc1ccccc1/C=C1\c2ccccc2-c2ccc([N+](=O)[O-])cc21,-75.4% (active)
6,O=c1oc2ccc(I)cc2c(=O)n1-c1ccc(Cl)cc1F,52.1% (inactive)
7,COc1cc(/C=C2\CN(C)C/C(=C\c3cc(CN4CCOCC4)c(O)c(OC)c3)C2=O)cc(CN2CCOCC2)c1O,45.2% (inactive)
8,CCOC(=O)c1sc(-c2ccc(OS(=O)(=O)C[C@]34CCC(CC3=O)C4(C)C)c(C=O)c2)nc1C,-34.9% (active)
9,COc1ccc(/C=C2/SC(=O)N(CC(=O)N3CCN(c4cc5c(cc4F)c(=O)c(C(=O)O)cn5C4CC4)CC3)C2=O)cc1,108% (inactive)
10,COc1ccc(C)c2sc(N(Cc3cccnc3)C(=O)c3ccc(C#N)cc3)nc12,1.84% (active)
11,NC(=O)CSc1nc(-c2ccc(F)cc2)cc(-c2ccco2)n1,111% (inactive)
12,O=c1c2cc(F)cc(Cl)c2sc2c(Cl)nc3ccccc3c12,116% (inactive)
13,O=Cc1cc2ccccc2nc1Nc1nccs1,69.7% (inactive)
14,CC1=NCC2NC(=O)NC(C)=C12 (centres undefined),108% (inactive)
